Hits are enriched below; roughly 12% of the tested compounds scored in any of these assays.
Sm TGR inh: qHTS Assay for the Inhibitors of Schistosoma Mansoni Peroxiredoxins; Schistosoma mansoni thioredoxin glutathione reductase (TGR), Q962Y6; purified TGR, DTNB reduction, TNB absorbance 405 nm; Potency, µM (series often up to 114 µM), without a hit: at the top dose activity change, negative = inhibition, most hits filed as inhibitors; 360,000 tested, 3% active; AID 485364, 2010; further: on the % scale 0 is the no-effect control and ±100 the full control effect; nearly all actives have a fitted effect of over 60% in size
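First, TGR (20 nM dispensed) and NADPH were mixed with compound. Second, a 15 min room-temperature incubation followed. Third, further NADPH and then DTNB were added to start the reaction. Finally, TNB absorbance was monitored kinetically.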
SARS PLP yeast: qHTS of Yeast-based Assay for SARS-CoV PLP | S. cerevisiae expressing SARS-CoV PLpro, growth rescue | Potency, µM (doses to about 32.9 µM), without a hit: at the highest dose activity, positive = growth rescue, usual class: activators | 330,000 tested, 0.19% active | AID 485353, 2010; calls by dose curve; further: 0% is about no effect; nearly all actives have a fitted effect of over 55% in size
AmpC inh detg: qHTS Inhibitors of AmpC Beta-Lactamase (assay with detergent); P00811; AmpC hydrolysis of nitrocefin, absorbance 480 nm, 0.01% Triton; Potency, µM (doses to about 114 µM), for inactives: at the highest dose activity change, negative = inhibition, usual class: inhibitors; 370,000 tested, 0.041% active; AID 485294, 2010;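 further: 0% = no-compound wells and -100% = no-enzyme wells; nearly all actives have a fitted effect of over 25% in size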
Target sequence (P00811 whole entry, looked up): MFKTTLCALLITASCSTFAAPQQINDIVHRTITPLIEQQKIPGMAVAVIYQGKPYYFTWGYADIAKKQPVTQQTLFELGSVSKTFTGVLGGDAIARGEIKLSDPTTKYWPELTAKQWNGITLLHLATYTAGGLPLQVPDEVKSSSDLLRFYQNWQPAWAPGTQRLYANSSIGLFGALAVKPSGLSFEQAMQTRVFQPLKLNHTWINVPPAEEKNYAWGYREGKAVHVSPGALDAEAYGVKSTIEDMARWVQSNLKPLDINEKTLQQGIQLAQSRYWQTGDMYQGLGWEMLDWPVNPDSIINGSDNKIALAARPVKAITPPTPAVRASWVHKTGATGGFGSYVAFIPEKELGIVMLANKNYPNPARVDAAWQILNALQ
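AmpC (5.3 nM in the dispensed reagent) in 20 mM phosphate pH 7.0 with 0.01% (detergent screen) or 0.0001% Triton X-100 was preincubated with compounds for 15 min at room temperature. Nitrocefin was then added from an 800 uM solution, and hydrolysis was followed at 480 nm.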
Pf growth 96h: Primary qHTS for delayed death inhibitors of the malarial parasite plastid, 96 hour incubation. P. falciparum luciferase reporter growth, 96 h. Potency, µM (titrated, usually from 28.7 µM), inactives show at the highest dose activity change, negative = inhibition, actives largely listed as inhibitors. 320,000 tested, 6.9% active. AID 504834, 2011; further: on the % scale 0 is the no-effect control and ±100 the full control effect
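Delayed-death screen, second-generation endpoint: infected erythrocytes, 2% hematocrit, 0.05% parasitemia final; 96 hours at 37 C, 5% CO2; luciferase detection reagent; luminescence decrease equals reduced growth.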
Pf growth 48h: Primary qHTS for delayed death inhibitors of the malarial parasite plastid, 48 hour incubation. Potency, µM (top dose mostly 28.7 µM), without a hit: at the highest dose activity change, negative = inhibition, hits mostly inhibitors. AID 504832, 2011. P. falciparum luciferase growth in erythrocytes, 48 h. 310,000 tested, 5.9% active; further: on the % scale 0 is the no-effect control and ±100 the full control effect
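Luminescence readout; reporter = integrated firefly luciferase in P. falciparum. RBC culture at 2% hematocrit, 0.1% parasitemia final, 37 C/5% CO2; decreased signal taken as growth inhibition.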
AmpC inh no detg: qHTS Inhibitors of AmpC Beta-Lactamase (assay without detergent) | AmpC nitrocefin hydrolysis, absorbance 480 nm, 0.0001% Triton | Potency, µM (titrated, usually from 57.1 µM), for the others: at the highest dose activity change, negative = inhibition, most hits filed as inhibitors | P00811 | 330,000 tested, 0.52% active | AID 485341, 2010;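 further: plate controls were no compound for no effect and no enzyme for full effect; nearly all actives have a fitted effect of over 20% in size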
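20 mM phosphate pH 7.0 + 0.01% (detergent screen) or 0.0001% Triton X-100; 5.3 nM AmpC reagent; cpd preinc 15 min RT; nitrocefin (800 uM stock) to start; A480 q20 s × 4 min; Activity was normalised to no-enzyme and no-compound control wells.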
An asterisk follows results filed as active; ? = inconclusive; / = not tested or not shown; ! = not confirmed by another sample. Unless noted, the call rests on the fitted dose curve; in most records, active means well fitted curve in the direction sought with a large enough effect; inconclusive means small, poorly fitted or top-dose-only effect, or another doubt; inactive means no such curve, though single readings can be large; an effect the other way counts as inactive or inconclusive. Potency means the concentration at half of the fitted maximal effect.

SMILES | Sm TGR inh | SARS PLP yeast | AmpC inh detg | Pf growth 96h | Pf growth 48h | AmpC inh no detg
O=C(N/N=C/C=C\c1ccco1)c1cccs1 | 11µM* | 2% | 1% | 9% | -2% | -29%
CS(=O)(=O)n1nc(-c2ccc(Cl)cc2)nc1N | 3% | 0% | 4% | -4% | 51% | -9%
Cc1ccc(C(=O)Nc2ccc(C(=O)N3CCCCC3C)cc2)cc1 (configuration not stated) | 0% | 0% | 0% | -19% | ? | 10%
CCC(NC(=O)NCc1cccnc1)(C(F)(F)F)C(F)(F)F | 0% | -6% | -7% | / | -19% | 1%
O=C(CSc1cccc2cccnc12)Nc1cc(C(=O)O)cc(C(=O)O)c1 | -21% | 2% | -12% | ? | -1% | -10%
Cc1ccc(S(=O)(=O)N2CCC(C(=O)NNC(=O)c3ccccc3)CC2)cc1 | -4% | -1% | -11% | 120% | 3% | -10%
O=C(Nc1ccc(O)c(-c2nc3ccccc3o2)c1)C1(c2ccc([N+](=O)[O-])cc2)CCCC1 | 4% | 27% | ? | ? | 7.4µM* | -37%
COc1ccc(S(=O)(=O)N2CCC(C(=O)NC3CCCCC3)CC2)cc1C | -8% | 0% | -1% | ? | 4% | 20%
Cc1ccccc1CN1C(=O)C(C)S/C1=N/N=C/c1ccco1 (configuration not stated) | 25µM* | -7% | -5% | -12% | ? | -14%
COCCNc1cc(C)nc2cc(-c3ccc(C)cc3)nn12 | 6% | -7% | 2% | 5% | 24% | 37%
Cc1ccc(-c2nc(C)c(CCNC(=O)C(=O)Nc3cc(C)ccc3C)s2)cc1 | -1% | / | -1% | / | / | /
COc1ccccc1C(=O)NCCC(=O)Nc1ccc(S(=O)(=O)N2CC(C)CC(C)C2)cc1 (configuration not stated) | -1% | -2% | -1% | 15µM* | ? | 33%
CCOc1ccccc1NC(=O)c1ccccc1-c1nc(-c2ccccc2)no1 | 2% | 5% | 4% | 8.3µM* | ? | -8%
COc1cc2c(cc1OC)C(C)N(C(=O)c1cccc([N+](=O)[O-])c1)CC2 (configuration not stated) | 2% | -6% | -2% | 0.52µM* | -8% | 21%
Cc1ccnc(NCc2c(O)ccc3ccccc23)c1 | ? | -5% | ? | 0.093µM* | 1% | -51%
O=C(NNC(=O)c1cnccn1)c1ccc(Cl)c(Cl)c1 | -9% | 2% | -1% | 3.7µM* | ? | -12%
N=C1/C(=C\c2ccc(-c3cccc(Cl)c3)o2)C(=O)N=C2SC=C(c3ccccc3)N12 | ? | 8% | -7% | 32% | 22% | 16µM*
CC1(C)CC(=O)C2=C(C1)N(c1cccnc1)C(N)=C(C#N)C2c1cccs1 (configuration not stated) | 50µM* | 25% | -7% | ? | -25% | -17%
Cc1ccc(SCc2nc(-c3ccc(C(=O)Nc4cc(C)ccc4C)cc3)oc2C)cc1 | -35% | / | 1% | / | / | /
COc1cc(-c2noc(-c3cc(C)[nH]n3)n2)cc(OC)c1OC | 5% | / | 4% | / | / | /
CN(C)c1ccc(CNC(=O)CCc2ccc(S(=O)(=O)N3CCCCCC3)cc2)cc1 | -3% | -1% | ? | ? | 12µM* | 35%
CCOC(=O)N/N=C/c1ccccc1OCc1ccc(Cl)cc1 | 4% | 6% | -2% | 2.1µM* | 2.9µM* | -15%
Cc1ccc(S(=O)(=O)CNC(=S)c2cccc(C)c2)cc1 | 3.5µM* | -3% | 0% | -2% | / | -24%
Cc1ccn2c(=O)nc(SCC(=O)NC3CCCC3)nc2c1 | -7% | -7% | ? | 4% | -30% | -8%
CCOCCCNC(=O)C(c1ccc(C)cc1)N(Cc1ccc2c(c1)OCO2)C(=O)c1ccc(NC(C)=O)cc1 (configuration not stated) | 7% | / | 3% | / | / | /
SMILES | Sm TGR inh | SARS PLP yeast | AmpC inh detg | Pf growth 96h | Pf growth 48h | AmpC inh no detg
CN(C)S(=O)(=O)n1cnc([C@@H]2[C@@H]3C(=O)OC[C@@H]3C[C@]23N=CN(Cc2ccccc2)C3=O)c1 | 2% | -1% | 2% | -34% | 20% | -5%
CCc1cc[n+](/C(C(=S)Nc2cccc(C)c2)=C(/[O-])c2ccc(C)c([N+](=O)[O-])c2)cc1 | -1% | -5% | ? | 0.15µM* | ? | -13%
COc1ccc(-c2onc(C)c2C)cc1S(=O)(=O)N1c2ccccc2CC1C (configuration not stated) | 0% | / | -3% | / | / | /
COc1ccc(NC(=O)C2CCC(CNS(=O)(=O)c3cccs3)CC2)cc1OC (configuration not stated) | 3% | -3% | 0% | -20% | ? | -7%
CCOc1ccccc1NC(=O)c1c(NCc2cccs2)sc2c1CCCCC2 | 7% | / | -4% | / | / | /
CCCOc1ccccc1N/C(N)=N/c1nc(C)cc(C)n1 | / | -1% | 7% | -23% | 15µM* | -14%
C[C@]1(C(=O)NCc2cc(F)cc(C(F)(F)F)c2)C=C[C@@H](Cc2ccccc2)N1C(=O)c1ccccc1 | -6% | -28% | -17% | ? | ? | 101%
COc1ccccc1C(=O)N/C(=C\c1cn(S(=O)(=O)N(C)C)c2ccccc12)C(=O)NCCCN1CCOCC1 | -2% | -3% | -11% | ? | ? | 184%
CCOc1ccc(CC(=O)NCc2ccc3c(c2)CCN3C(=O)c2ccccc2)cc1OCC | -8% | / | 0% | / | / | /
COc1cc(C(=O)OCCNC(=O)c2cccnc2)cc(OC)c1OC | / | -2% | / | / | / | -12%
CC(/C=N/NC(=O)c1nnn(-c2nonc2N)c1CN(C)C)=C\c1ccco1 | 45µM* | 0% | 3% | -2% | ? | 7%
O=C(CN1CCN(C(=O)c2ccco2)CC1)Nc1cccc(S(=O)(=O)N2CCCC2)c1 | -36% | 15% | 8% | 10µM* | ? | -6%
COc1ccc(CCNC(=O)CSc2ccc(-c3ccncc3)nn2)cc1 | 0% | 0% | 6% | 31% | -29% | -23%
O=C1NC(=O)N(Cc2ccc(F)cc2)C(=O)/C1=C\c1ccc([N+](=O)[O-])s1 | 2.2µM* | 1% | -6% | 4% | -1% | 11µM*
CCC(Sc1ncccc1C(=O)OCCN1CCCC1=O)C(=O)NCc1ccco1 (configuration not stated) | 45µM* | 12% | -5% | ? | ? | 74%
CC(C)[C@H](NS(=O)(=O)c1ccccc1F)C(=O)NC1CCCCC1 | / | 3% | / | / | / | -3%
Fc1ccccc1NC(=S)N1CCN(C/C=C/c2ccccc2)CC1 | -1% | 9% | 2% | 0.59µM* | 3% | 70%
Cc1ccc2nc(SCc3ccc([N+](=O)[O-])cc3)nc(C)c2c1 | 10% | 4% | 2% | 3% | 2% | -16%
COc1ccc(C2=NN(c3nc(-c4ccc(CNC(C)=O)cc4)cs3)C(c3ccco3)C2)cc1 (configuration not stated) | -15% | -2% | -2% | ? | 3.7µM* | 37%
COC(=O)c1cc(NC(=O)Cn2nc(-c3ccc(C)c(C)c3)ccc2=O)cc(C(=O)OC)c1 | -1% | / | 21% | / | / | /
